Test results as given in the supplement of paper PMC3724861.
The sample as a whole holds a higher share of hits than the screen did. The hit rate among all sequences tested is not known here.

system: T1, Caupolican (Caup) homeodomain DNA-binding domain; assay: PBM E-score (8-mer, recovered from the published 9-mer minima) (E-score (dimensionless, -0.5 to 0.5)); Drosophila protein; higher = stronger relative binding preference, active = 0.31 or more
T1 sequence: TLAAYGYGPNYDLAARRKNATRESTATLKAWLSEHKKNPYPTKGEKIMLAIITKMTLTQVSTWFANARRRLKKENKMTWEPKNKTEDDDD
Description: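 Protein binding microarray (PBM): in vitro transcribed/translated Caupolican (Caup) homeodomain DNA-binding domain (residues 214-303) applied at 100 nM to a universal 8-mer PBM array (Agilent AMADID 015681). The 8-mer enrichment score (E-score, range -0.5 to 0.5) was computed, and each 9-mer score is the minimum E-score of its two constituent 8-mers. The E-score is the same for a 9-mer and its reverse complement; 0.31 is the stated binding threshold.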

Sequence	PBM E-score
ATCAACAA	0.289 (inactive)
CCTCTGTC	-0.0145 (inactive)
ACATAAAG	0.215 (inactive)
GCATGACA	0.21 (inactive)
CACAAGTA	0.205 (inactive)
ACATTACT	0.227 (inactive)
AACATAAA	0.286 (inactive)
CTTGTGTA	≥ 0.341 (active)
CCTCCAAG	-0.0978 (inactive)
ACAACGTA	0.255 (inactive)
ATGTAAAC	0.36 (active)
CGATGTGC	-0.0367 (inactive)
ACAGGTAT	0.203 (inactive)
AGTACAAC	0.275 (inactive)
TGTTAACA	0.371 (active)
AGCACACA	0.0184 (inactive)
GAGAATCA	-0.0157 (inactive)
CTGTAAAC	0.18 (inactive)
ACATACAT	0.427 (active)
ACATGCGG	0.195 (inactive)
ATGTATTA	0.373 (active)
CTAGGAGC	-0.193 (inactive)
GCCATCGA	-0.0979 (inactive)
CCATGTAG	0.268 (inactive)

Sequence	PBM E-score
AACATTGG	0.159 (inactive)
GCAAGACA	0.0548 (inactive)
GCAAGTTA	0.0766 (inactive)
TACATGAA	0.383 (active)
GTACTAAA	0.229 (inactive)
ATCTTGTG	0.18 (inactive)
AGCATACA	0.202 (inactive)
GCTTCTGA	-0.0992 (inactive)
GGTGATAA	0.0536 (inactive)
TGCATGAA	0.126 (inactive)
CTGTCACA	0.167 (inactive)
ATGTTTAA	0.367 (active)
CTTCCGCA	-0.0665 (inactive)
AGCGGGGG	-0.28 (inactive)
GATGTCGA	0.217 (inactive)
ACTTGTAG	0.297 (inactive)
TCCATACA	0.139 (inactive)
GACATATA	0.305 (inactive)
CCATCCCC	-0.241 (inactive)
GAATAACA	0.301 (inactive)
ACAAGGAG	0.224 (inactive)
GCATGCAA	0.0861 (inactive)
ATCAAGAT	0.0803 (inactive)
ATATTCGC	0.0752 (inactive)

Sequence	PBM E-score
AGGTCATG	0.0878 (inactive)
ATCAAAGC	-0.0471 (inactive)
GTCAATCA	0.0914 (inactive)
ACACATGT	0.372 (active)
ACTATGTG	0.131 (inactive)
CAGGGCTA	-0.125 (inactive)
ACTATAAT	0.162 (inactive)
GTCATGAA	0.0353 (inactive)
AATGTTTA	0.213 (inactive)
ATTGGGCG	-0.135 (inactive)
GACCTACC	-0.0746 (inactive)
ATAAACAT	0.321 (active)
AAATCCAG	0.0354 (inactive)
ATCGTGCA	0.127 (inactive)
ACAAGATC	0.258 (inactive)
AACATACG	0.28 (inactive)
AGGACAAG	0.254 (inactive)
ACCATGAA	0.0242 (inactive)
CCATGCTC	-0.00716 (inactive)
CTGAAACC	-0.0654 (inactive)
TCAGTACA	0.313 (active)
CCACATGA	0.124 (inactive)
ATATTACC	0.186 (inactive)
AATACATG	0.424 (active)

Sequence	PBM E-score
CCCTTGTA	0.337 (active)
TACACGCA	0.29 (inactive)
GTTATGTA	0.276 (inactive)
TCTCACAA	0.048 (inactive)
ACAACAGG	0.192 (inactive)
ATCCCCAC	-0.0707 (inactive)
AAACGTTG	-0.0301 (inactive)
ATCAGCTC	0.00528 (inactive)
TCATCACA	0.14 (inactive)
AAAGAGTA	0.0035 (inactive)
TACTAACA	0.253 (inactive)
AACAAACT	0.23 (inactive)
ATAGTACC	0.134 (inactive)
TAAGGGGA	-0.0541 (inactive)
GGGCTTAC	-0.119 (inactive)
CAAAGCGC	-0.207 (inactive)
AATTTACA	0.328 (active)
GCCGTCCC	-0.25 (inactive)
TAAACGCA	0.034 (inactive)
CAACCTGG	0.0642 (inactive)
ATTGTACC	0.2 (inactive)
ACCCGCGT	-0.0456 (inactive)
CCGGCTCA	-0.123 (inactive)
GGTAGACA	0.117 (inactive)

Sequence	PBM E-score
GCTGTACC	0.0813 (inactive)
TGCATGCA	0.0646 (inactive)
CACACGAA	0.0926 (inactive)
AAGGGCGC	-0.172 (inactive)
CTACATTC	0.119 (inactive)
AAGCGCGA	-0.033 (inactive)
GCCATGTA	0.346 (active)
CATACACG	0.325 (active)
AACACAAC	≥ 0.339 (active)
CATGTTTA	0.399 (active)
AACAACAA	0.394 (active)
ATATAACC	0.0533 (inactive)
AAAATGTA	0.166 (inactive)
AAGCATGT	0.356 (active)
ATATATGG	0.127 (inactive)
ACTCAGCA	0.0319 (inactive)
AGTTGTTA	0.266 (inactive)
CACATGAC	0.242 (inactive)
AACGCTGG	-0.0926 (inactive)
CAATGTCG	0.227 (inactive)
ACACCAGT	0.101 (inactive)
ATTCAGTC	0.00318 (inactive)
ATGACATA	0.379 (active)
GCTCCATA	-0.111 (inactive)

Sequence	PBM E-score
CGTGTCAC	0.334 (active)
CGTATCAA	0.0341 (inactive)
CTGTCAGA	0.0887 (inactive)
CATCTAGG	-0.0637 (inactive)
ACATGATA	0.413 (active)
ACAGCGAG	-0.0026 (inactive)
ATAGATAT	0.169 (inactive)
ATACATTC	≥ 0.314 (active)
ATTACATC	0.374 (active)
TCATGCCA	0.0318 (inactive)
ATGTTGAG	0.132 (inactive)
TCATGGCA	-0.0694 (inactive)
ATACTACA	0.364 (active)
ATGTTAAT	0.352 (active)
AATGTCCA	0.251 (inactive)
GCAGCGAC	-0.118 (inactive)
CAATAACA	0.238 (inactive)
CGATGCTC	-0.13 (inactive)
TCGTGAAA	0.00205 (inactive)
CTGGCCAG	-0.181 (inactive)
GATGTGTA	0.252 (inactive)
ACGTGTCT	0.244 (inactive)
GTGTAGTA	0.357 (active)
CCGCTACA	0.0971 (inactive)

Sequence	PBM E-score
ATCATGGA	0.00242 (inactive)
CATGTAGA	0.391 (active)
GCATTACA	0.267 (inactive)
ATTACTCA	0.112 (inactive)
ACATGACA	≥ 0.43 (active)
ATAAAGGC	-0.111 (inactive)
GGATGTTA	0.204 (inactive)
ATGGGAAG	-0.07 (inactive)
GCGTGTTA	0.284 (inactive)
GTACAAGA	0.418 (active)
CTTACATA	0.288 (inactive)
ACATCATC	0.251 (inactive)
CGCATGAC	-0.0417 (inactive)
AGCGACAT	0.325 (active)
AACACATT	0.264 (inactive)
CTATGTAC	0.381 (active)
GCATGCAC	0.0682 (inactive)
ATCGAAAC	-0.0231 (inactive)
AGTGTATA	0.14 (inactive)
TGGTACAA	0.358 (active)
TCAACAAA	0.157 (inactive)
ATTAGGAA	0.0485 (inactive)
GCACAACA	0.211 (inactive)
CTAGCAAC	0.101 (inactive)

Sequence	PBM E-score
CAAGAGAG	-0.0747 (inactive)
AGATATTG	0.0643 (inactive)
CCCTGTCA	0.129 (inactive)
CTCGACAC	0.105 (inactive)
AACACGAG	0.266 (inactive)
ACATCAAT	0.316 (active)
ATGTACTC	0.303 (inactive)
CATGTGTA	0.308 (inactive)
GTGTTGTA	0.395 (active)
ACCCCTCG	-0.218 (inactive)
ACATGCAA	0.323 (active)
GGGTAACA	0.216 (inactive)
CAACGTGA	0.0867 (inactive)
TCTGTACA	0.281 (inactive)
ACTTGAAC	0.132 (inactive)
TGAACACA	0.309 (inactive)
AGTTACAT	0.319 (active)
TACATAGA	0.278 (inactive)
ATAATGCC	0.0429 (inactive)
CGCTTGAA	0.0019 (inactive)
AGCAACGA	0.0654 (inactive)
TGTTACAA	0.42 (active)
CACTGCTA	0.075 (inactive)
GACATAAA	0.288 (inactive)

Sequence	PBM E-score
TAGGTTAA	0.0795 (inactive)
CTATGTGA	0.137 (inactive)
AACGTGTG	0.111 (inactive)
TAACAAAA	0.119 (inactive)
ACCATGAT	0.158 (inactive)
ACTCGGGA	-0.117 (inactive)
ACATGGAT	0.374 (active)
GGCCGTAA	-0.148 (inactive)
CTGTATCA	0.15 (inactive)
CGCGGGTC	-0.163 (inactive)
CCTCTGGA	-0.169 (inactive)
ACGCAATG	0.0404 (inactive)
ATTACGTA	0.173 (inactive)
ATGTCGCA	0.331 (active)
CGTTAACA	0.164 (inactive)
GATCGGAA	0.052 (inactive)
CCCCTTGA	-0.156 (inactive)
GCTGTTAA	0.0966 (inactive)
ATTGCGAC	0.0529 (inactive)
CATGTTAG	0.408 (active)
CTTTCCTA	-0.094 (inactive)
GCTTGTGA	-0.02 (inactive)
CTCATAAA	0.05 (inactive)
ATACTACC	0.0922 (inactive)

Sequence	PBM E-score
AACACGAA	0.293 (inactive)
ACAACAAG	0.362 (active)
CATTACAA	0.288 (inactive)
CCCTAGCG	-0.171 (inactive)
ACGGTGGC	-0.158 (inactive)
TATTGAAA	0.117 (inactive)
TAGTTACA	0.311 (active)
AACCGATG	0.0188 (inactive)
AATCATGA	0.164 (inactive)
GGATTAGA	-0.0283 (inactive)
TCTTACAA	0.246 (inactive)
AGTCAGAC	-0.0283 (inactive)
ACTGTTCA	0.0851 (inactive)
TAATGTGA	0.141 (inactive)
ACAAGGTG	0.255 (inactive)
